Growth data for eight molecules are collected here from PubChem BioAssay (NCI).

SMILES strings stand for the structures. The panel holds about 83,000 compounds, 20% with a hit somewhere; the sample as a whole holds those more often.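 Growth was measured after 48 h exposure to one concentration of compound in 96-well plates. Values under 10 count as active.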 A number with no mark means an inactive call. The source made the active and inactive calls.

Holding throughout (test): NCI-60 one-dose screen, 48 h (100 = growth as untreated, 0 = no growth, -100 = all killed)
Common to all, as to settings: 10 µM unless noted

For assay [1], the system named is NCI-H226 lung.
For assay [2], the system named is NCI-H322M lung.
Assay [3] has as its system HOP-62 NSCLC.
In assay [4] the test system is NCI-H460 lung.
The test system of assay [5] is HOP-92 NSCLC.
Assay [6] concerns NCI-H522 lung.
For assay [7], the system named is A549/ATCC NSCLC.
The test system of assay [8] is 786-0 renal.
Assay [9] has as its system COLO 205 colon.
Assay [10] relates to DU-145 prostate.
Assay [11] deals with K-562 leukemia.
Assay [12] relates to MALME-3M melanoma.
Assay [13] relates to MDA-MB-231 breast.
Assay [14] deals with RXF 393 renal.
Assay [15] deals with SF-268 CNS.
Assay [16] concerns SF-295 CNS.
The subject of assay [17] is SF-539 CNS.
Assay [18] deals with UACC-257 melanoma.
Assay [19] has as its system M14 melanoma.

On to `C#CCOc1cc(N(CC)CC)ccc1C(C(=O)NC(C)(C)C)N(C(=O)C1CCc2cc(F)ccc2O1)c1ccc(Br)cc1` (centres undefined), for which the growth was 81.2% in assay [1]; 82.5% in [2]; 77.1% in [3]; 60.3% in assay [4]; 89.6% in assay [5]; 67.7% in assay [6]. Further, the growth in assay [7] was 65.1%; in [8], 81.7%; in assay [9], 59.1%; in assay [10], 97.1%; in assay [11], 41.1%; in assay [12], 92.6%. Moreover, the growth was 61.6% in assay [13]; 103% in [14]; 92.8% in [15]; 96.4% in [16]; 81.1% in assay [17]; 87.8% in [18]. Further, the growth in assay [19] is 68.3%.

In the case of `Cn1cc(-c2nnc(N)nc2-c2c[nH]c3ccc(Br)cc23)c2cc(Br)cnc21`, the growth is 74% in assay [1]; 71.5% in assay [2]; 70.7% in assay [3]; 62.1% in [4]; 43.4% in [5]; 6.2% (active) in assay [6]. The growth was 59.5% in assay [7]; 46.2% in [8]; 66.6% in assay [9]; 75.8% in [10]; 26.7% in assay [11]; 69% in [12]. Further, the growth was 55.8% in [13]; 17.1% in assay [14]; 71.3% in [15]; 63.5% in assay [16]; 63.6% in assay [17]; 83.4% in assay [18]. Moreover, in [19], the growth was 57.2%.

As for `COc1ccc(/C=C/c2nc3ccccc3nc2Nc2cccc(C)c2)cc1`, the growth in [1] was 93.1%; in assay [2] it was 105%; in assay [3] it was 92.7%; in assay [4] it was 101%; in assay [5], 99.3%; in assay [6] it was 83%. In addition, the growth in assay [7] was 106%; in [8], 97.4%; in assay [9], 105%; in assay [10], 108%; in assay [11], 84.2%; in [12], 115%. Also, the growth in [13] is 88.5%; in [14], 109%; in [15] it was 96.8%; in [16] it was 127%; in assay [17] it was 103%; in assay [18], 112%. Also, the growth in assay [19] is 99.6%.

On to `Nc1nnc(-c2c[nH]c3ccc(Br)cc23)c(-c2c[nH]c3ncc(Br)cc23)n1`, for which the growth in [1] was 39.3%; in assay [2], 53.5%; in assay [3], 49.4%; in assay [5] it was 21.5%; in [6] it was 30.9%; in assay [7], 42.2%. The growth in [8] is 34.7%; in assay [9], 48.3%; in assay [10] it was 55.7%; in assay [11], 18.8%; in assay [12] it was 39.2%; in assay [13], 45.8%. Further, the growth was 2.79% (active) in assay [14]; 47.7% in [15]; 41.2% in assay [16]; 41.5% in [17]; 59.5% in assay [18]; 38.6% in [19].

On to `COc1cc2oc(-c3cccc(NC(=O)[C@H](CC(N)=O)NC(=O)OC(C)(C)C)c3)cc(=O)c2c(OC)c1OC`, for which the growth was 92.7% in [1]; 101% in assay [2]; 104% in assay [3]; 89.1% in assay [4]; 74.9% in [5]; 73.7% in [6]. The growth in assay [7] was 95%; in [8], 88.2%; in assay [9], 109%; in assay [10] it was 97.1%; in [11] it was 77.1%; in [12], 107%. Also, the growth was 97.7% in assay [13]; 69.4% in [14]; 90.2% in [15]; 103% in [16]; 78% in [17]; 112% in assay [18]. Moreover, the growth in assay [19] is 115%.

With `COc1cc(-c2nc3ccc(C)cc3[nH]2)ccc1OCc1nnc(-c2ccc(Br)cc2)o1`, the growth in [1] is 57.5%; in [2], 65.6%; in assay [3] it was 48%; in assay [5], 18.8%; in [6] it was 8.24% (active); in [7] it was 49.8%. The growth was -50.8% (active) in assay [8]; 3.01% (active) in assay [9]; 58.3% in [10]; 3.01% (active) in assay [11]; 45% in assay [12]; 12.9% in [13]. Moreover, the growth was 25.2% in assay [14]; 54.8% in [15]; -54.1% (active) in [16]; -82.7% (active) in assay [17]; -15.4% (active) in [18]; 31.2% in assay [19].

For `Cc1cccc(Nc2nc3ccccc3nc2/C=C/c2ccc(F)cc2)c1`, the growth is 95.2% in [1]; 95.5% in assay [2]; 99.7% in assay [3]; 84.5% in assay [5]; 79.4% in assay [6]; 91.2% in [7]. The growth in assay [8] was 97.3%; in [9] it was 106%; in assay [10], 101%; in [11], 86.5%; in assay [12] it was 109%; in assay [13] it was 97.1%. Besides, the growth in assay [14] was 98%; in assay [15], 91%; in assay [16] it was 107%; in assay [17], 102%; in assay [18], 94.5%; in [19], 93.3%.

`Cn1cc(-c2nc(N)nnc2-c2c[nH]c3ccc(Br)cc23)c2cc(Br)cnc21`: the growth was 11.9% in [1]; 37.8% in assay [2]; 17.8% in assay [3]; -25% (active) in assay [4]; -6.93% (active) in assay [5]; -47.4% (active) in [6]. The growth in [7] is 12.5%; in assay [8], -10.9% (active); in [9], -85.3% (active); in assay [10], 14.2%; in assay [11] it was 0.943% (active); in [12] it was 4.82% (active). Also, the growth in [13] is 11.4%; in assay [14] it was -8.55% (active); in assay [15] it was 10.9%; in [16], 11.4%; in assay [17] it was -9.44% (active); in assay [18], 47.3%. Besides, the growth in assay [19] is 0.895% (active).
